# A number with no mark means an inactive call.
# Test system: Pseudomonas aeruginosa PA14 dppA1-A5 penta mutant + pBBR5.DppA1 (PA14_58350)
# Experiment: respiration area under curve with compound as sole nitrogen source, 24 h (OmniLog AUC (arbitrary units)); higher = more respiration / better utilisation as nitrogen source, active = 2000 or more
# Description: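 Biolog Phenotype MicroArray plates PM6-PM8: each di/tripeptide is the sole nitrogen source. Tetrazolium reduction was read in the OmniLog for 24 h at 37°C and summarised as area under the respiration curve (arbitrary units). Values below 2000 count as no respiration. Strain is the SBP penta mutant complemented with DppA1 on a plasmid under its native promoter. Lys/His/Cys peptides are excluded.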
row,Structure (SMILES),respiration area under curve
1,C[C@@H](NC(=O)CN)C(=O)O (plate: PM8),3490 (active)
2,CC(C)[C@H](N)C(=O)N[C@@H](Cc1ccccc1)C(=O)O (plate: PM8),5560 (active)
3,CC(C)C[C@H](NC(=O)[C@@H](N)CC(C)C)C(=O)O (plate: PM6),1870
4,NC(=O)CC[C@H](NC(=O)[C@@H](N)Cc1ccc(O)cc1)C(=O)O (plate: PM7),12100 (active)
5,CC[C@H](C)[C@H](N)C(=O)N[C@@H](Cc1ccccc1)C(=O)O (plate: PM6),1500
6,CC(C)[C@H](NC(=O)[C@H](C)N)C(=O)O (plate: PM8),7610 (active)
7,CC(C)C[C@H](NC(=O)[C@@H](N)Cc1c[nH]c2ccccc12)C(=O)O (plate: PM7),3710 (active)

# Test system: Pseudomonas aeruginosa PA14 wild type
# Experiment: as above
# Description: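 Biolog Phenotype MicroArray plates PM6-PM8: each di/tripeptide is the sole nitrogen source (IF-0 medium with succinate/ferric citrate and dye mix A). Tetrazolium reduction was read in the OmniLog every 15 min for 24 h at 37°C and summarised as area under the respiration curve (arbitrary units). The paper counts values below 2000 as no respiration and above 8000 as solid respiration. Replicate datasets are averaged.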
row,Structure (SMILES),respiration area under curve
1,C[C@H](NC(=O)[C@@H](N)Cc1c[nH]c2ccccc12)C(=O)O (plate: PM7),5630 (active)
2,C[C@@H](NC(=O)CN)C(=O)O (plate: PM8),5060 (active)
3,C[C@H](N)C(=O)N[C@@H](CCCN=C(N)N)C(=O)O (plate: PM6),10100 (active)
4,CC(C)[C@H](N)C(=O)N[C@@H](Cc1ccccc1)C(=O)O (plate: PM8),6560 (active)
5,CC(C)C[C@H](NC(=O)[C@@H](N)CC(C)C)C(=O)O (plate: PM6),3640 (active)
6,N[C@@H](Cc1c[nH]c2ccccc12)C(=O)N[C@@H](Cc1c[nH]c2ccccc12)C(=O)O (plate: PM7),1430
7,CC[C@H](C)[C@H](NC(=O)[C@H](C)N)C(=O)O (plate: PM8),9130 (active)
8,N[C@@H](Cc1ccc(O)cc1)C(=O)N[C@@H](CCC(=O)O)C(=O)O (plate: PM7),4890 (active)
9,CC(C)C[C@@H](N)C(=O)N[C@@H](Cc1ccc(O)cc1)C(=O)O (plate: PM8),36.8
10,C[C@H](N)C(=O)N[C@@H](CCC(N)=O)C(=O)O (plate: PM8),11600 (active)
11,NC(Cc1c[nH]c2ccccc12)C(=O)NC(Cc1ccccc1)C(=O)O (configuration not stated) (plate: PM7),547
12,NC(=O)CC[C@H](NC(=O)[C@@H](N)Cc1ccc(O)cc1)C(=O)O (plate: PM7),13000 (active)
13,CC[C@H](C)[C@H](N)C(=O)N[C@@H](CCSC)C(=O)O (plate: PM6),1290
14,CC[C@H](C)[C@H](NC(=O)[C@@H](N)CCCN=C(N)N)C(=O)O (plate: PM6),9540 (active)
15,CSCC[C@H](N)C(=O)N[C@@H](Cc1c[nH]c2ccccc12)C(=O)O (plate: PM7),3640 (active)
16,NC(N)=NCCC[C@H](N)C(=O)N[C@@H](CCC(=O)O)C(=O)O (plate: PM6),9830 (active)
17,N[C@@H](Cc1ccc(O)cc1)C(=O)N[C@@H](Cc1ccccc1)C(=O)O (plate: PM7),6680 (active)
18,C[C@H](NC(=O)[C@@H](N)Cc1ccc(O)cc1)C(=O)O (plate: PM7),11200 (active)
19,CC(C)[C@H](NC(=O)[C@@H](N)CC(N)=O)C(=O)O (plate: PM6),7030 (active)
20,CC(C)C[C@H](NC(=O)[C@@H](N)C(C)C)C(=O)O (plate: PM7),9770 (active)
21,C[C@H](NC(=O)[C@@H](N)CCC(=O)O)C(=O)O (plate: PM8),9190 (active)
22,CSCC[C@H](N)C(=O)N[C@@H](CCC(=O)O)C(=O)O (plate: PM7),1960
23,CSCC[C@H](N)C(=O)NCC(=O)O (plate: PM7),5050 (active)
24,CC[C@H](C)[C@H](N)C(=O)N1CCC[C@H]1C(=O)O (plate: PM6),7460 (active)
25,C[C@H](N)C(=O)N[C@@H](CC(N)=O)C(=O)O (plate: PM6),8960 (active)
26,NCC(=O)N[C@@H](Cc1ccccc1)C(=O)N[C@@H](Cc1ccccc1)C(=O)O (plate: PM8),8980 (active)
27,C[C@H](NC(=O)CCN)C(=O)O (plate: PM8),6440 (active)
28,CCC(C)C(N)C(=O)NC(CC(N)=O)C(=O)O (configuration not stated) (plate: PM8),9360 (active)
29,N[C@@H](Cc1ccccc1)C(=O)N[C@@H](CC(=O)O)C(=O)O (plate: PM8),2860 (active)
30,C[C@H](N)C(=O)N[C@@H](C)C(=O)N[C@@H](C)C(=O)O (plate: PM8),10400 (active)

# — the supplement of paper PMC4206461
